# Reference: PubChem BioAssay
# Several values for one entry are separate records, joined by “and”; a condition that tells them apart may be missing. Equal entries are not always repeated. Activity calls are given as the source filed them. Unless noted, how the calls were made is not given here.
# Tests used:
# [1] = compound effects on lung adenocarcinoma cell viability – A549, calcein-AM fluorescence, 48 h, basal, profiling panel (AID 1162); conditions: higher = more signal; further: test concentration not given here
# [2] = compound effects on differentiated 3T3-L1 adipocyte viability – cell-based, 3T3-L1 adipocytes, calcein-AM fluorescence, 48 h, basal, profiling panel (AID 1163); conditions: 3T3-L1 adipocytes viability, higher = more signal; further: test concentration not given here
# [3] = compound effects on hepatocellular carcinoma cell viability – HepG2, calcein-AM fluorescence, 48 h, basal, profiling panel (AID 1164); conditions: higher = more signal; further: test concentration not given here
# [4] = compound effects on multiple myeloma cell viability – MM1S, calcein-AM fluorescence, 48 h, basal, profiling panel (AID 1165); conditions: higher = more signal; further: test concentration not given here
# [5] = calcein-AM signal in unstimulated myeloma cells – cell-based, calcein-AM fluorescence, 48 h, PK04 Diversity Set, profiling panel (AID 1166); conditions: RPMI8226 myeloma viability, higher = more signal;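 further: cells grown under basal conditions without added stimulus; test concentration not given here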
# [6] = JC-1 mitochondrial signal, unstimulated HepG2 cells – cell-based, JC-1 fluorescence, 24 h, 100 nL compound, profiling panel (AID 1167); conditions: HepG2 mitochondrial potential, higher = more signal; further: test concentration not given here
# [7] = JC-1 mitochondrial signal, unstimulated adipocytes – cell-based, JC-1 fluorescence, 3T3-L1 adipocytes, 24 h, 100 nL compound, profiling panel (AID 1168); conditions: JC-1 mitochondrial fluorescence, higher = more signal, called active from +8 up or from −8 down; further: test concentration not given here
# [8] = JC-1 mitochondrial signal, unstimulated myeloma cells – cell-based, JC-1 fluorescence, RPMI8226, 24 h, 100 nL compound, profiling panel (AID 1169); conditions: JC-1 mitochondrial potential fluorescence, higher = more signal; further: test concentration not given here
# [9] = JC-1 mitochondrial signal, unstimulated MM1S myeloma – cell-based, JC-1 fluorescence, 24 h, 100 nL compound, profiling panel (AID 1170); conditions: MM1S mitochondrial potential, higher = more signal; further: test concentration not given here
# [10] = resazurin metabolic signal in A549 cells – cell-based, resazurin fluorescence, 24 h, PK04 Diversity Set, profiling panel (AID 1171); conditions: A549 viability, higher = more signal, called active from +8 up or from −8 down; further: test concentration not given here
# [11] = resazurin metabolic signal in HepG2 cells – cell-based, resazurin fluorescence, 24 h, PK04 Diversity Set, profiling panel (AID 1172); conditions: HepG2 viability, higher = more signal; further: test concentration not given here
# [12] = budding yeast growth changes without added modifier – OD600, strain BY4716, 24 h, basal condition, primary screen (AID 1173); conditions: S. cerevisiae BY4716 growth, OD600, 24 h; higher = more signal, called active from +8 up or from −8 down
# [13] = viability profiling in MM1S myeloma cells – cell-based, resazurin fluorescence, basal, 24 h, PK04 Diversity Set, profiling panel (AID 1174); conditions: higher = more signal, called active from +8 up or from −8 down; further: test concentration not given here
# [14] = target: Dihydroorotate dehydrogenase (quinone), mitochondrial (Plasmodium falciparum (isolate 3D7)) (UniProt Q08210); assay: inhibition of P. falciparum DHODH – biochemical, C-terminal His tag, absorbance 600 nm, primary screen (AID 1175); conditions: PfDHODH enzyme, DCIP absorbance 600 nm; higher = more signal, called active from +8 up or from −8 down;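 further: recombinant parasite enzyme with a five histidine tag at its C terminus; test concentration not given here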
# [15] = inhibition of PAO1 biofilm formation – strain PAO1, LB-PBS medium, absorbance 600 nm, primary screen (AID 1176); further: test concentration not given here; conditions: P. aeruginosa PAO1 growth/biofilm, A600, 12 h; higher = more signal
# [16] = growth modulation of vineyard yeast isolate – strain RM11-1a, OD600, basal, 24 h, primary screen (AID 1177);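 further: cultures grown under basal conditions with no added stressor; test concentration not given here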; conditions: S. cerevisiae RM11-1a growth, OD600, 24 h; higher = more signal, called active from +8 up or from −8 down
# [17] = growth of efflux-deficient E. coli DRC39 – strain DRC39, OD650, 24 h, E. coli filamentation inducers, primary screen (AID 1178);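 further: growth measured as culture turbidity by optical density at 650 nm; test concentration not given here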; conditions: E. coli DRC39 acrAB, higher = more signal, called active from +8 up or from −8 down
# [18] = growth of efflux-deficient E. coli DRC39 – strain DRC39, OD650, 48 h, E. coli filamentation inducers, primary screen (AID 1179);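 further: screen aims at cell division blockers that make cells filament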; conditions: E. coli DRC39 delta-acrAB growth, higher = more signal, called active from +8 up or from −8 down
# [19] = viability profiling in RPMI8226 myeloma cells – cell-based, resazurin fluorescence, basal, 24 h, PK04 Diversity Set, profiling panel (AID 1180); conditions: higher = more signal;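 further: RPMI8826 multiple myeloma cell line at 5000 cells per well; test concentration not given here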
# [20] = target: E3 ubiquitin-protein ligase XIAP (Homo sapiens) (UniProt P98170); assay: small molecules binding XIAP protein – biophysical, small-molecule microarray, fluorescence 635 nm, primary screen (AID 1181); conditions: higher = more signal;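 further: score merges 667 nm emission and signal to noise over triplicate slides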
# E3 ubiquitin-protein ligase XIAP (Homo sapiens), sequence (P98170 whole entry, looked up): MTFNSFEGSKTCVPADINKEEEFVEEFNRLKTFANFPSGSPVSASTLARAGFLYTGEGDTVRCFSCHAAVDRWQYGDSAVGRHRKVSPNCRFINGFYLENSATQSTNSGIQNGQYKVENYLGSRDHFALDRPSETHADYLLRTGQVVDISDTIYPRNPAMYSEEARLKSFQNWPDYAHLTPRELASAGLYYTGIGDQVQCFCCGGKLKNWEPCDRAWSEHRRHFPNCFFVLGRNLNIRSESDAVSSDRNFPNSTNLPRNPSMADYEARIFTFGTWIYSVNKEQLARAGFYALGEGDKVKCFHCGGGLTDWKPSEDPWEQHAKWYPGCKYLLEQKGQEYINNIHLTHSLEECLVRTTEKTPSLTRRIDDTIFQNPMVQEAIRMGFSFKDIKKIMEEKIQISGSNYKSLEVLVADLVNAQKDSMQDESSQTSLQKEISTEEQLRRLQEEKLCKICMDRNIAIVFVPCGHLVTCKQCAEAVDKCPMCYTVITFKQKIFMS
# Dihydroorotate dehydrogenase (quinone), mitochondrial (Plasmodium falciparum (isolate 3D7)), sequence (Q08210 whole entry, looked up): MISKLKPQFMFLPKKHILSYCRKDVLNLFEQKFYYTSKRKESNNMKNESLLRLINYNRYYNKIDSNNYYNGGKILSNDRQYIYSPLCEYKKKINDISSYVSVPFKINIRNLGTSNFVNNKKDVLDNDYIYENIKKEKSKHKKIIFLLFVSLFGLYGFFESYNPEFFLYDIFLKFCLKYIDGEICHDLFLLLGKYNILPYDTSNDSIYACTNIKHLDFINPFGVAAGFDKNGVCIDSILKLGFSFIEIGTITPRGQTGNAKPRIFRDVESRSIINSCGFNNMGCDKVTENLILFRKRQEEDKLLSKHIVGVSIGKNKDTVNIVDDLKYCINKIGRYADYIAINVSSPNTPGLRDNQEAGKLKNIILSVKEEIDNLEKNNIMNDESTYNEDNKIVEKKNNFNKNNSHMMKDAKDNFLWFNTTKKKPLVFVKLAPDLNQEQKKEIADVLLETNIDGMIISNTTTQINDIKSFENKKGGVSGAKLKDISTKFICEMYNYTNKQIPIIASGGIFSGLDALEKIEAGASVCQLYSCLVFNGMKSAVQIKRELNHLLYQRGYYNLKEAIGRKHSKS
SMILES,z-score [1],z-score [2],z-score [3],z-score [4],z-score [5],z-score [6],z-score [7],z-score [8],z-score [9],z-score [10],z-score [11],z-score [12],z-score [13],composite z-score [14],z-score [15],z-score [16],z-score [17],z-score [18],z-score [19],composite z-score [20]
CC(=O)OC[C@H]1O[C@H](C#CC(C)(C)C)C=C[C@@H]1OC(C)=O,-0.327,-0.274,-0.24,-3.02,-1.73,-0.888,0.386 (inactive),-0.776,0.085,-0.595 (inactive),-0.374,-0.854 (inactive),-0.756 (inactive),-0.187 (inactive),-0.151 (inactive),-0.066 (inactive),0.545 (inactive),0.221 (inactive),-0.26,0.0237
C[C@@H]1CC[C@H]2C(=O)N3[C@@H](CC[C@@H](C)[C@@H]3c3ccc(-c4ccco4)cc3)C(=O)N2[C@H]1c1ccc(-c2ccco2)cc1,-0.521 and 0.709,0.489 and 0.992,-0.676 and -0.195,-0.372 and -2.15,-0.537 and -1.3,-1.41 and -2.19,-0.996 (inactive) and -0.779 (inactive),0.299 and -0.414,0.863 and 0.498,-0.244 (inactive) and 1.43 (inactive),-0.458 and 0.764,0.666 (inactive) and -1.56 (inactive),-0.316 (inactive) and 1.14 (inactive),-1.48 (inactive) and -7.32 (inactive),0.143 (inactive),0.43 (inactive) and -0.546 (inactive),0.0111 (inactive) and 0.845 (inactive),-0.0533 (inactive) and 0.0395 (inactive),0.136 and 1.2,-0.0559 and 0.217
CCN1C(=O)[C@H]2[C@H]3[C@H](O)[C@H](O)CC(=NOC)[C@@H]3CC[C@H]2C1=O,0.357,-0.344,-0.0225,-0.106,0.887,0.459,1.7 (inactive),0.0805,-0.218,-0.562 (inactive),0.146,-1.88 (inactive),0.0831 (inactive),-0.581 (inactive),0.924 (inactive),-0.458 (inactive),0.759 (inactive),0.953 (inactive),0.0325,0.487
CCCC[C@@H]1CN2[C@H](c3ccc(Br)cc3)[C@@H](C)CC[C@H]2C(=O)O1,1.03 and 0.449,-1.1 and -0.272,0.155 and 0.493,-1.36 and -0.797,0.969 and 0.24,0.134 and -1.42,-0.299 (inactive) and -0.848 (inactive),-0.187 and -0.361,-1.19 and 1.26,0.301 (inactive) and 1.49 (inactive),0.0187 and 0.563,-1.99 (inactive) and -1.8 (inactive),0.0474 (inactive) and 0.358 (inactive),0.0663 (inactive) and -0.155 (inactive),0.192 (inactive) and -0.172 (inactive),0.434 (inactive) and -0.478 (inactive),1.06 (inactive) and 0.354 (inactive),0.958 (inactive) and 0.41 (inactive),0.735 and 0.839,-0.256 and -0.352
CCCC[C@@H]1CN2[C@@H](CC[C@@H](C)[C@@H]2c2ccc(Br)cc2)C(=O)O1,0.761 and 1.06,-0.857 and -0.567,0.537 and -0.336,-1.1 and 0.516,0.309 and -0.616,-0.48 and 0.127,-0.136 (inactive) and -1.09 (inactive),0.266 and -0.0989,0.0213 and -0.396,-0.335 (inactive) and -0.178 (inactive),-0.175 and 0.523,-1.57 (inactive) and -1.39 (inactive),0.0509 (inactive) and 0.231 (inactive),0.466 (inactive) and -0.248 (inactive),-0.221 (inactive) and -0.175 (inactive),0.229 (inactive) and -0.0641 (inactive),0.777 (inactive) and 0.606 (inactive),0.535 (inactive) and -1.07 (inactive),0.387 and 0.756,0.0537 and -0.185
CC[C@@H]1C(Sc2ccccc2)C(C(=O)O)[C@H](c2ccc(C)cc2)N1S(=O)(=O)c1ccc(C)cc1 (stereo not given in full),0.0996 and 0.624,-0.505 and 0.311,0.364 and 0.126,0.702 and 1.11,-0.528 and -0.148,-0.446 and 0.366,0.164 (inactive) and 0.619 (inactive),0.296 and -0.369,-0.152 and -0.291,-0.631 (inactive) and -1.02 (inactive),-0.706 and -0.917,-0.28 (inactive) and -1.3 (inactive),-0.567 (inactive) and 0.0522 (inactive),0.0392 (inactive) and -0.581 (inactive),0.133 (inactive) and 0.257 (inactive),-0.112 (inactive) and -1.09 (inactive),-0.604 (inactive) and -0.627 (inactive),-0.106 (inactive) and 0.575 (inactive),-1.17 and -0.637,0.287 and 0.382
